# Bioassay records as filed in PubChem.
# p53null 39C kill: selectivity test: cytotoxicity in p53 null cells, nonpermissive temperature; H1299 p53-null (neo) cells, 39C, ATPlite viability, 24 h; Potency, µM (top dose mostly 46.1 µM), for the others: at the top dose activity, negative = cell killing, actives largely listed as cytotoxic; actives 0.97% (n = 55,000); AID 904;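 further: potency means the concentration at half of the fitted maximal effect; 0% = DMSO only and -100% = full killing by 100 µM tamoxifen; nearly all actives have a fitted effect of over 50% in size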
#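 H1299 lung cancer cells, p53-null (H1299-neo) or expressing p53 A138V (H1299-p53A138V), were plated overnight at 37C, then exposed to compounds at up to 46 uM for 24 hr at 39C. Viability was read by ATP-based luminescence.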
# PMP22 txn prim: modulates PMP22 transcription in S16 Schwann cells | S16 Pmp22-F2sN Schwann cells, FLuc/NLuc coincidence luminescence, 24 h | Potency, µM (doses to about 57.5 µM), inactives show top-dose activity change, negative = inhibition, hits mostly inhibitors | actives 2% (n = 43,000); active means clear falling dose curves in both reporters; inconclusive means both reporters move, but less clearly or upward; inactive means either reporter flat; the % is the NLuc reporter signal; further: potency means the concentration at half of the fitted maximal effect; on the % scale 0 is the no-effect control and ±100 the full control effect
#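 S16 Schwann cells carrying FLuc/NLuc coincidence reporter in the Pmp22 3' UTR treated with compound 24 h at 37C; FLuc then NLuc luminescence read sequentially by dual-luciferase reagents.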
# S16 F2sN tox: toxic to S16 Pmp22-F2sN Schwann cells; S16 Pmp22-F2sN Schwann cells viability, CellTiter-Glo, 24 h; Potency, µM (highest dose often 57.5 µM), without a hit: at the highest dose activity change, negative = cytotoxicity, actives largely listed as cytotoxic; actives 0.48% (n = 43,000); further: potency means the concentration at half of the fitted maximal effect; on the % scale 0 is the no-effect control and ±100 the full control effect; nearly all actives have a fitted effect of over 65% in size
#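 Viability was measured by CellTiter-Glo luminescence (15 min, room temperature). This followed 24 h at 37 °C of compound exposure (23 nL pin transfer) in S16 Pmp22-F2sN Schwann cells, 500-1,000 per well.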
# pS6 MEF inh: inhibitors of mTORC1 signaling in Tsc2-/- p53-/- MEF cells | Tsc2-/- p53-/- MEF, phospho-rpS6 immunofluorescence/PI, 24 h | Potency, µM (top dose mostly 38.3 µM), for the others: at the highest dose activity change, negative = inhibition, actives largely listed as inhibitors | actives 0.78% (n = 44,000);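 further: potency means the concentration at half of the fitted maximal effect; plate controls were DMSO for no effect and rapamycin for full effect; nearly all actives have a fitted effect of over 50% in size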
#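 Plate MEFs (Tsc2-/-, p53-/-, empty vector) in DMEM/10% FBS; after 24 h add compound, incubate 24 h at 37 degree Celsius; fix in PFA/TX-100, block, stain phospho-rpS6 and 10 uM PI; scan at 488 nm; report % positive cells.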
# p53null 32C kill: p53 null cell cytotoxicity, permissive temperature; H1299-neo p53 null cells, ATP luminescence, 24 h, 32C; Potency, µM (doses to about 46.1 µM), for the others: top-dose activity change, negative = cytotoxicity, usual class: cytotoxic; actives 0.62% (n = 55,000); AID 903;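 further: potency means the concentration at half of the fitted maximal effect; 0% = DMSO only and -100% = full killing by 100 µM tamoxifen; nearly all actives have a fitted effect of over 55% in size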
#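 Cytotoxicity: H1299-neo (no p53), 32C, 24 h treatment. Concentrations up to 46 uM. Readout cellular ATP, luminescence. Normalization to DMSO basal and tamoxifen 100 uM maximal kill.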
# GALC G270D up: galactocerebrosidase G270D activity enhancement, cell-based; P54803; 145M-Twi-hGALC-G270D cells (Twitcher mouse brain line with human GALC G270D), HMU-beta-Gal fluorescence, 48 h; Potency, µM (top dose mostly 57.5 µM), most hits filed as activators; actives 0.1% (n = 45,000); AID 1159614; further: potency means the concentration at half of the fitted maximal effect; 0% is about no effect; nearly all actives have a fitted effect of over 65% in size
# Target sequence (P54803 whole entry G286D): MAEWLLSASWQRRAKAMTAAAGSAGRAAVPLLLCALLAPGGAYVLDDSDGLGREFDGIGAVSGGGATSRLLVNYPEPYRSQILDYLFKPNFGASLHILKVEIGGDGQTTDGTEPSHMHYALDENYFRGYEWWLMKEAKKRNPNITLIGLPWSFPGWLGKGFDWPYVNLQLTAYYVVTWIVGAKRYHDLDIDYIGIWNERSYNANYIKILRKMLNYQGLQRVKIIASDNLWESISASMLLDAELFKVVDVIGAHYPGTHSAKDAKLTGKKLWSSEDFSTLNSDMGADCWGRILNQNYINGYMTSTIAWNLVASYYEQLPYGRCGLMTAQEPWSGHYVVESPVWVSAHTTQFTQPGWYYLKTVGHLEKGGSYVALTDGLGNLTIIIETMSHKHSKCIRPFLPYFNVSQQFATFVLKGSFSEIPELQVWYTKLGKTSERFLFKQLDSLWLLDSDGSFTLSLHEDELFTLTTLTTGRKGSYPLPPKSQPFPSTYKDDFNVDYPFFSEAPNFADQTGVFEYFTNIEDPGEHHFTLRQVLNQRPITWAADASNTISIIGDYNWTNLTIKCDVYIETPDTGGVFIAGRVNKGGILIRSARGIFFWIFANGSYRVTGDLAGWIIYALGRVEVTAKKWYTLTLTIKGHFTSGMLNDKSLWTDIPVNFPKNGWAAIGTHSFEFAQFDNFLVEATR
#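 Fluorescence readout: HMU-β-gal cleavage by mutant GALC (0.1 mM final, citrate/phosphate pH 5.2 with 1 mg/mL taurocholate), stopped with carbonate/bicarbonate plus Triton X-100. Cells: murine Twitcher 145M-Twi expressing human G270D GALC; qHTS for activators.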
# NLuc sat counter: inhibits NanoLuc at saturating substrate, PMP22 counter-screen; Potency, µM (doses to about 57.5 µM), inactives show at the top dose activity change, negative = inhibition, actives largely listed as inhibitors; actives 4% (n = 690); shares compounds with PMP22 txn prim; Secreted NLuc enzyme (filtered S16 cell medium), Nano-Glo luminescence; AID 1508638; further: potency means the concentration at half of the fitted maximal effect; on the % scale 0 is the no-effect control and ±100 the full control effect
# NLuc Km counter: counter-screen for PMP22 expression modulators: NanoLuc inhibition at Km; shares compounds with PMP22 txn prim; secreted NLuc enzyme, coelenterazine luminescence, Km conditions; Potency, µM (doses to about 57.5 µM), without a hit: at the highest dose activity change, negative = inhibition, usual class: inhibitors; actives 5% (n = 690); AID 1508639; further: potency means the concentration at half of the fitted maximal effect; on the % scale 0 is the no-effect control and ±100 the full control effect
# FLuc counter: inhibits firefly luciferase, PMP22 counter-screen; AID 1508640; purified P. pyralis FLuc, luminescence, 10 min; 690 tested, under 10 active; Potency, µM (highest dose often 57.5 µM), for the others: at the highest dose activity, negative = inhibition, hits mostly inhibitors; shares compounds with PMP22 txn prim; further: % of control where 0% means no effect
# S16 F2sN tox cnf: S16 Schwann cell cytotoxicity, confirmatory. shares compounds with PMP22 txn prim. S16 Schwann cells viability, CellTiter-Glo ATP luminescence, 24 h. Potency, µM (doses to about 57.5 µM), for inactives: at the top dose activity change, negative = viability loss, most hits filed as cytotoxic. actives 7% (n = 690); further: potency means the concentration at half of the fitted maximal effect; on the % scale 0 is the no-effect control and ±100 the full control effect
# PMP22 txn conf: confirmation of modulators of PMP22 gene transcription in S16 cells. shares compounds with PMP22 txn prim. S16 Schwann cells Pmp22-F2sN, dual luciferase, 24 h. Potency, µM (titrated, usually from 57.5 µM), inactives show at the top dose activity change, negative = inhibition, hits mostly inhibitors. actives 22% (n = 690). AID 1508646; active means clear falling dose curves in both reporters; inconclusive means both reporters move, but less clearly or upward; inactive means either reporter flat; the % is the FLuc reporter signal; further: potency means the concentration at half of the fitted maximal effect
# PMP22 HiBiT cnf: rat PMP22 protein level modulation, confirmatory; Potency, µM (doses to about 27.9 µM), inactives show top-dose activity change, negative = inhibition, actives largely listed as inhibitors; 95 tested, under 10 active; shares compounds with PMP22 txn prim; S16 Schwann cells Pmp22-HiBiT, luminescence, 48 h
# Starred values were filed as active, the others as inactive; i = inactive; ? = inconclusive; · = no result shown. Hits are enriched below; roughly 3% of the tested compounds scored in any of these assays. Unless noted, the call rests on the fitted dose curve; in most records, active means well fitted curve in the direction sought with a large enough effect; inconclusive means small, poorly fitted or top-dose-only effect, or another doubt; inactive means no such curve, though single readings can be large; an effect the other way counts as inactive or inconclusive.
SMILES,p53null 39C kill,PMP22 txn prim,S16 F2sN tox,pS6 MEF inh,p53null 32C kill,GALC G270D up,NLuc sat counter,NLuc Km counter,FLuc counter,S16 F2sN tox cnf,PMP22 txn conf,PMP22 HiBiT cnf
COc1ccc2nc(NC(=O)c3nc(SCc4cccc(C)c4)ncc3Cl)sc2c1,-19.7%,10µM*,3.7%,3.5%,1.1%,i,-8.7%,4.6%,5.4%,?,?,·
CCC(=O)Nc1cccc(OCc2cc(=O)n3cc(C)ccc3n2)c1,?,23.8%,-1.2%,-4.2%,?,i,·,·,·,·,·,·
COc1cccc(NS(=O)(=O)c2cc(-c3cnc(C4CC4)o3)ccc2C)c1,?,8.53µM*,?,-9.7%,-13.4%,i,?,15.3µM*,6.8%,-6.7%,2.89µM*,·
CCOc1ccc(-c2ccc(NS(=O)(=O)c3ccc(C)cc3)cc2)nn1,15.4%,-3.6%,-3.9%,1.4%,7.4%,i,·,·,·,·,·,·
Cc1ccc(NC(=O)N(Cc2cn(C)c3ccccc23)C2CCCCC2)cc1C,?,11.3µM*,?,-1.2%,6.7%,i,13.7µM*,?,?,1.9%,?,·
O=C(O)c1cccnc1Nc1cccc(C(F)(F)F)c1,·,·,·,·,·,i,·,·,·,·,·,·
CCCc1cc(=O)[nH]c(Nc2ccc(O)cc2C)n1,3.4%,·,·,-1.0%,2.9%,·,·,·,·,·,·,·
CCC(CC)C(=O)Oc1c(Sc2ccccc2[N+](=O)[O-])c(C)nn1C(C)(C)C,13.6%,·,·,·,-0.7%,·,·,·,·,·,·,·
CCn1c(NC(C)=O)nc2ccccc21,-0.6%,·,·,·,5.1%,·,·,·,·,·,·,·
COc1ccc(Br)cc1Cn1nnc(C(=O)Nc2ccc(C)cc2C)c1N,17.0%,?,-6.3%,-18.8%,-4.5%,i,·,·,·,·,·,·
CCOc1cc(CNc2ccc(O)cc2)ccc1OCc1ccc(Cl)cc1,?,7.81µM*,?,?,1.6%,i,17.2µM*,19.3µM*,?,-5.4%,-40.1%,·
CCOc1ccc2nc(NC(=O)c3nc(SC(C)C)ncc3Cl)sc2c1,-28.7%,17.8µM*,?,-2.3%,-12.6%,i,-6.0%,-3.0%,-11.8%,-21.1%,?,·
